# From PubChem BioAssay (EPA / NIEHS)
# Several values for one entry are separate records, joined by “and”; a condition that tells them apart may be missing. Equal entries are not always repeated. Records with an inconclusive call do not appear. Activity calls are given as the source filed them. Rule for the calls, unless noted: active = hit-call score of the fitted dose curve at least 0.9, where 1 is the maximum; inconclusive = response in the unintended direction; inactive = score below 0.9.
# Columns and labels:
# [1] = Tanguay_ZF_120hpf_TRUN_legacy: (Legacy) Oregon State University Tanguay Lab 120 Hour Post-fertilization zebrafish Assay for Truncated Body (AID 2283655)
# How it was run: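 Dechorionated Tropical 5D wild-type embryos placed singly from 6 hpf and statically exposed to 120 hpf at 28C, final DMSO 0.64%. Truncated body scored as present/absent by brightfield; not scored in dead embryos.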
# [2] = Tanguay_ZF_120hpf_NC_legacy: (Legacy) Oregon State University Tanguay Lab 120 Hour Post-fertilization zebrafish Assay for Notochord and Tail Malformation (AID 2283656)
# How it was run: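 Binary scoring of notochord distortion by brightfield microscopy; embryos dying were not scored. Wild-type Tropical 5D embryos, chorion removed, exposed singly and statically from 6 to 120 hpf, 28C, sealed, 0.64% DMSO.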
# [3] = Tanguay_ZF_120hpf_TR_legacy: (Legacy) Oregon State University Tanguay Lab 120 Hour Post-fertilization zebrafish Assay for Touch Response (AID 2283667)
# How it was run: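 Binary touch-response call at 120 hpf, analysed as gain of signal versus DMSO baseline. Wild-type 5D larvae, static exposure at 28C, 0.64% DMSO final; 5uM trimethyltin chloride as positive control.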
# [4] = system: Thyroperoxidase (TPO), gene 54314; experiment: CCTE_Simmons_AUR_rTPO: CCTE's Amplex UltraRed Assay for Thyroperoxidase (TPO) Inhibition, Simmons Lab (AID 2283662);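 note: potency for loss of signal meaning inhibition of peroxidase activity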
# How it was run: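 Cell-free peroxidase activity assay using rat thyroid gland microsomes with excess H2O2 (300 uM) and 25 uM Amplex UltraRed. Compounds tested from 5 nM to 87.5 uM; fluorescence measured after 30 min at 37C, analysed relative to DMSO baseline.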
# [5] = CCTE_Simmons_CellTiterGLO_HEK293T: Viability Assessment in CCTE's Assays for Thyroperoxidase (TPO) Inhibition, Simmons Lab (AID 2283665);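 for AC50: cells exposed to compound for 24 h before readout; actives reduce ATP signal below DMSO vehicle meaning cytotoxicity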
# How it was run: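 Cells were seeded overnight, then exposed to an eight-point series up to 87.5 uM final for 24 hours. CellTiter-Glo reagent was added and luminescence read after 20 min, giving ATP-based viability versus DMSO.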
# [6] = CCTE_Padilla_ZF_144hpf_TERATOSCORE: (Legacy) CCTE's 144 Hour Post-fertilization zebrafish Assay Teratoscore, Padilla Lab (AID 2283679; active = hit-call score of the fitted dose curve at least 0.9, where 1 is the maximum; inactive = score below 0.9;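 for AC50: zebrafish embryos with chorions exposed by immersion from 6-8 hpf to 5 dpf with daily renewal; teratogenicity score from eye scoring of death hatching and malformations at 144 hpf; higher score means more developmental defects relative to DMSO baseline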)
# How it was run: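 Larvae scored by eye at 144 hpf for death, hatching and malformations after a day in clean Hanks'. Before that, daily-renewed exposure at 80 uM (0.4% DMSO, 26C) from roughly 6-8 hpf through 5 dpf, 4 embryos per chemical.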
# [7] = read-out: solute carrier (SLC10A1), SLC10A1 (gene 6554); experiment: LTEA_HepaRG_SLC10A1: Life Technologies and Expression Analysis (LTEA) Assay for solute carrier (SLC10A1) using HepaRG (AID 2283657; active = hit-call score of the fitted dose curve at least 0.9, where 1 is the maximum; inactive = score below 0.9); settings: mRNA level, 48 h; actives raise or lower the signal
# How it was run: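 HepaRG, 48 h exposure, 8-pt half-log curve from 100 uM in 0.5% DMSO, duplicates. Read-out: TaqMan qRT-PCR of SLC10A1 mRNA, normalized to three housekeeping genes. Gain/loss fit vs DMSO baseline.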
# [8] = read-out: matrix metalloproteinase-1 (MMP1), MMP1 (gene 4312); experiment: LTEA_HepaRG_MMP1: Life Technologies and Expression Analysis (LTEA) Assay for matrix metalloproteinase-1 (MMP1) using HepaRG (AID 2283658; active = hit-call score of the fitted dose curve at least 0.9, where 1 is the maximum; inactive = score below 0.9); settings: mRNA level, 48 h; actives raise or lower the signal
# Method: LTEA_HepaRG is a cell based, multiplexed-readout assay that uses HepaRG, a human liver cell line, with measurements taken at 48 hours after chemical dosing on a 96-well plate.LTEA_HepaRG_MMP1 is one of 102 assay component(s) measured in the LTEA HepaRG cell culture assay. It is a marker of Fibrosis.Data from the assay component LTEA_HepaRG_MMP1 was analyzed into 1 endpoint. This assay endpoint, LTEA_HepaRG_MMP1, was analyzed with bidirectional fitting relative to DMSO as the negative control and baseline of activity. Using a type of inducible reporter, measures of mRNA induction for gain or loss-of-signal activity can be used to understand regulation of transcription factor activity. To generalize the intended target to other relatable targets, this assay endpoint is annotated to the protease intended target family, where the subfamily is matrix metalloproteinase.
# A total of 1060 chemcials from the ToxCast library were tested in eight-point concentration-response experiments. Cell culture and cytotoxicity assays were conducted at Thermo Fisher Scientific's Custom Services facility (Madison, WI). A single lot of human HepaRG cells (Thermo Fisher Scientific, Frederick, MD) was used for the cell culture experiments. 96-well format collagen type I coated plates of human HepaRG cells were prepared using established methods. Briefly, cryopreserved HepaRG cells were thawed, plated at a density of approximately 100,000 cells/well in HepaRG Thaw, Plate, and General Purpose media (HPRG770, Thermo Fisher Scientific), and incubated for 48 hours. 0.5% DMSO was selected as vehicle control to balance the requisite need of DMSO in HepaRG cultures to maintain differentiation (for example, baseline metabolism, proportions of hepatocytes vs. cholangiocytes), while enabling further hepatic receptor pathway activation (for example, PXR and CAR) in response to chemical exposure. 48 hours after plating, the culture medium was replaced with HepaRG Serum-Free Incudtion Media. Cells were exposed to each test chemical in duplicate and maintained in CO2 incubators for another 48 hours. Chemical plates were thawed to room temperature and 200x concentrations of treatment groups were prepared. 8-point conentration-reponse curves were made with the highest exposure at 100 uM, followed by half-log dilutions, all in 0.5% DMSO. Each test plate contained variouse controls, induction positive controls (1mM phenobarbital), cytotoxicity positive controls ([…] aflatoxin B1), vehicle controls (0.5% DMSO), and total lysis controls (0.5% DMSO). Cell morphology images were taken using an Essen IncuCyte FLR automated microscope, with six 96-well plates imaged in about 24 minutes. Images were captured and exported and JPEG files. Spent culture media was transfered to black-well plates for the LDH assay, and remaining media was sorted at -80 C for later use. Cells were treated with RLT buffer and frozen until shipped for gene expression analysis. Total RNA was isolated from the cell suspension in 75 uL of Buffer RLT (Qiagen, Germantown, MD 20874) by Quintiles/Expression Analysis (Durham, NC) using a custom isolation procedure. Total RNA from each plate well was transferred to a preamplification plate. Fluidigm's 96.96 Dynamic ArrayTM (Fluidigm, Amsterdam, the Netherlands) technology was used for gene expression analyses by quantitative reverse transcription polymerase chain reaction (qRT-PCR, performed by Quintiles/Expression Analysis, Durham, NC)89. Standard TaqManTM Assays (Applied Biosystems/ThermoFisher Scientific, Foster City, CA) were used to assess the expression of 93 genes selected based on their selectivity and sensitivity to important hepatic receptors known to be modulated by environmental chemicals; importance in human hepatocyte functionality; and hepatotoxicity. […]
# [9] = read-out: Cytochrome P450 (CYP24A1_1), CYP24A1 (gene 1591); experiment: LTEA_HepaRG_CYP24A1_1: Life Technologies and Expression Analysis (LTEA) Assay for Cytochrome P450 (CYP24A1_1) using HepaRG (AID 2283671; active = hit-call score of the fitted dose curve at least 0.9, where 1 is the maximum; inactive = score below 0.9); settings: mRNA level, 48 h; actives raise or lower the signal
# How it was run: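 Readout is CYP24A1 transcript level by qRT-PCR, normalized to three housekeeping genes, with gain or loss of signal fitted against 0.5% DMSO. Human HepaRG cells received compound for 48 h at up to 100 uM.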
# [10] = STM_H9_OrnithineISnorm_perc: Stemina devTOX quickPredict H9 human embryonic stem cell (hESC)-based Assay for Ornithine (ORN) Metabolite Biomarker, Normalized (AID 2283712; active = hit-call score of the fitted dose curve at least 0.9, where 1 is the maximum; inactive = score below 0.9;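 note: ornithine released into spent medium during last day measured by mass spectrometry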)
# How it was run: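 Ornithine secreted by H9 hESCs after 72h compound treatment (daily media/compound renewal) was quantified in final-day media by UPLC-HRMS. Values are isotope-standard-normalized, expressed relative to 0.1% DMSO, fitted in positive direction.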
compound,measurement,setting,value
COC(=O)CCCCC(=O)OC,outcome,[1],inactive
same,outcome,[2],inactive
same,outcome,[3],inactive
CC(C)(C)CC(C)(C)c1ccc(O)c(-n2nc3ccccc3n2)c1,outcome,[1],inactive
CC(C)CCCCCCOC(=O)CCCCC(=O)OCCCCCCC(C)C,outcome,[1],inactive
same,outcome,[2],inactive
CC(C)(C)c1ccc(O)c(C(C)(C)C)c1,outcome,[1],inactive
same,outcome,[2],inactive
same,AC50,[4],13.6 µM (active)
same,AC50,[5],6.68 µM (active)
same,AC50,[6],7.38 µM (active)
C=C(C)C(=O)OCCC(F)(F)C(F)(F)C(F)(F)C(F)(F)C(F)(F)C(F)(F)F,outcome,[1],inactive
same,outcome,[2],inactive
same,outcome,[7],inactive
same,outcome,[8],inactive
same,outcome,[9],inactive
same,outcome,[6],inactive
CC(=O)NC1(c2cccc(F)c2)CCN(CC[C@@]2(c3ccc(Cl)c(Cl)c3)CN(c3ccccc3)C(=O)CO2)CC1,outcome,[1],inactive
same,outcome,[2],inactive
CN(C)C=O,outcome,[1],inactive
same,outcome,[10],inactive
Cc1cc(C)c(O)c(C)c1,outcome,[2],inactive
same,AC50,[4],5.53 µM (active)
same,outcome,[5],inactive
c1ccc2c(c1)Cc1ccccc1-2,outcome,[2],inactive
OCCC(F)(F)C(F)(F)C(F)(F)C(F)(F)C(F)(F)C(F)(F)C(F)(F)C(F)(F)F,outcome,[1],inactive
same,outcome,[2],inactive
same,outcome,[6],inactive
COc1ccc([N+](=O)[O-])cc1N,outcome,[1],inactive
same,AC50,[4],3.52 µM (active)
same,outcome,[5],inactive
same,outcome,[10],inactive
CN1CCC[C@H]1c1cccnc1,outcome,[1],inactive
same,outcome,[2],inactive
same,outcome,[10],inactive
CCc1ccc(CCOc2ccc(CC3SC(=O)NC3=O)cc2)nc1 (stereo unspecified),outcome,[1],inactive
same,outcome,[2],inactive
same,outcome,[3],inactive
same,AC50,[10],72.1 µM (active)
Cc1oc(-c2ccccc2)nc1CCOc1ccc(C[C@H](Nc2ccccc2C(=O)c2ccccc2)C(=O)O)cc1,outcome,[1],inactive
same,AC50,[4],27.5 µM (active)
same,AC50,[5],12.1 µM (active)
same,outcome,[3],inactive
same,AC50,[6],5.11 µM (active)
c1ccc2cc3c(ccc4ccccc43)cc2c1,outcome,[1],inactive
same,AC50,[4],22.6 µM (active)
same,AC50,[5],43.8 µM (active)
same,outcome,[3],inactive
same,AC50,[6],20.4 µM (active)
CCCCCCCCCCCCCC[N+](C)(C)C,AC50,[4],38.4 µM (active)
same,AC50,[5],13.7 µM (active)
O=C(O)Cc1cc(I)c(Oc2cc(I)c(O)c(I)c2)c(I)c1,outcome,[1],inactive
same,outcome,[2],inactive
same,AC50,[6],0.0352 µM (active)
same,outcome,[10],inactive
CC#C[C@]1(O)CC[C@H]2[C@@H]3CCC4=CC(=O)CCC4=C3[C@@H](c3ccc(N(C)C)cc3)C[C@@]21C,outcome,[2],inactive
same,AC50,[4],4.74 µM (active)
same,AC50,[5],17.7 µM (active)
same,AC50,[3],11.7 µM (active)
same,AC50,[6],14.5 µM (active)
COCC(C)O (stereo unspecified),outcome,[1],inactive
same,outcome,[6],inactive
CCC(C)(C)C1CCC(O)CC1 (stereo unspecified),outcome,[1],inactive
same,outcome,[2],inactive
same,outcome,[6],inactive
O=C(OCCOCCOC(=O)c1ccccc1)c1ccccc1,outcome,[1],inactive
same,outcome,[7],inactive
same,outcome,[8],inactive
same,outcome,[9],inactive
same,AC50,[6],1.74 µM (active)
same,outcome,[10],inactive
CCCCCCCCCCCCCCCS(=O)(=O)Oc1ccccc1,outcome,[1],inactive
same,outcome,[3],inactive
CC(=O)CC(C)(C)O,outcome,[1],inactive
same,outcome,[2],inactive
same,outcome,[3],inactive
same,outcome,[6],inactive
OC1CCCCC1,outcome,[1],inactive
same,outcome,[2],inactive
same,outcome,[3],inactive
same,outcome,[6],inactive
c1ccc2c(c1)ccc1ccccc12,outcome,[1],inactive
same,outcome,[2],inactive
same,outcome,[6],inactive
same,AC50,[10],88.8 µM (active)
N#C[C@@H]1CC(F)(F)CN1C(=O)CNC1CC2CCC(C1)N2c1ncccn1 (stereo partly specified),outcome,[1],inactive
same,AC50,[4],36.6 µM (active)
same,outcome,[5],inactive
same,outcome,[10],inactive
C[C@@H]1C[C@H]2[C@@H]3CCC4=CC(=O)C=C[C@]4(C)[C@@]3(F)[C@@H](O)C[C@]2(C)[C@@]1(O)C(=O)COP(=O)(O)O,outcome,[1],inactive
same,outcome,[2],inactive
same,outcome,[6],inactive
same,outcome,[10],inactive
O=[N+]([O-])c1ccc(O)cc1,outcome,[1],inactive
same,outcome,[2],inactive
same,AC50,[6],64.4 µM (active) and 59 µM (active)
Cc1cc(CCN2CCN(c3nsc4ccccc34)CC2)cc2c1NC(=O)CC2(C)C,AC50,[1],3.08 µM (active)
same,AC50,[2],4.88 µM (active)
same,AC50,[6],1.64 µM (active)
same,AC50,[10],5 µM (active)
COCC(C)OCC(C)O (stereo unspecified),outcome,[2],inactive
CCCCCCCCOC(=O)CCCCCCCCC(=O)OCCCCCCCC,outcome,[1],inactive
same,outcome,[2],inactive
same,outcome,[6],inactive
OCCC(F)(F)C(F)(F)C(F)(F)C(F)(F)C(F)(F)C(F)(F)F,outcome,[1],inactive
same,outcome,[6],inactive
OC1CCC(C2CCCCC2)CC1 (stereo unspecified),outcome,[1],inactive
same,outcome,[3],inactive
same,AC50,[6],87.6 µM (active)
CCCCOCCO,outcome,[2],inactive
same,outcome,[6],inactive
CC(C)(C)c1cccc(C(C)(C)C)c1O,outcome,[2],inactive
same,AC50,[4],2.68 µM (active)
same,AC50,[5],10.2 µM (active)
same,AC50,[6],97.8 µM (active)
CCCOc1sc(C(=O)N2CCC(c3cc(CN)ccc3F)CC2)c(C)c1Br,outcome,[1],inactive
same,AC50,[6],57.5 µM (active)
Oc1cccc(O)c1,outcome,[2],inactive
same,AC50,[4],0.0137 µM (active)
same,outcome,[5],inactive
CCCCCCC(=O)O,outcome,[2],inactive
